Values joined by “and” are separate entries in the source; they are usually repeats but may differ in a detail not shown here. Identical values can stand only once. Compounds without any hit were thinned out: in the full panel of roughly 79,000, 15% have a hit. Values without a mark were called inactive. Active and inactive are the calls of the source. Rule as the data show it: active = growth inhibition above about 70%; inactive = the rest.

A short description of assay [1]: NCI Yeast Anticancer Drug Screen. Data for the rad50 strain (AID 155).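 Also: 0% = growth of vehicle-only cultures of the same strain.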 The settings on record: S. cerevisiae rad50 strain growth inhibition, hits give high values; at 50.0 µM unless noted. A digest of the protocol:
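Genetically altered yeast (DNA repair pathway); compound treatment; growth inhibition vs vehicle ctrl.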

A short description of assay [2]: NCI Yeast Anticancer Drug Screen. Data for the mec2-1 strain (AID 157). The following applies: S. cerevisiae mec2-1 strain, hits give high values; at 50.0 µM unless noted. The procedure, abridged:
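Each compound was tested on mec2-1 yeast, a strain altered in DNA damage repair or cell cycle control. Growth inhibition is reported relative to vehicle.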

Assay [3] in a line: NCI Yeast Anticancer Drug Screen. Data for the sgs1 mgt1 strain (AID 161).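 Also: 0% = growth of cultures given vehicle only.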 The following applies: S. cerevisiae sgs1 mgt1 strain, hits give high values; at 50.0 µM unless noted. The procedure, abridged:
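Read-out: growth inhibition vs vehicle controls. Cells: mutant yeast strain deficient in DNA damage repair.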

Assay [4] is described as follows: NCI Yeast Anticancer Drug Screen. Data for the cln2 rad14 strain (AID 165).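 Also: 0% = growth equal to vehicle treated cultures.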 The following applies: S. cerevisiae cln2 rad14 strain, hits give high values; at 50.0 µM unless noted. The procedure, abridged: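 Test compounds were added to cln2 rad14 yeast cultures; inhibition of growth was then determined by comparison with vehicle treatment.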
The nature of assay [5]: NCI Yeast Anticancer Drug Screen. Data for the bub3 strain (AID 167). The following applies: S. cerevisiae bub3 mutant strain, hits give high values; at 50.0 µM unless noted. The procedure, abridged:
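Yeast carrying a defined mutation is treated with each compound, and growth is compared with that of vehicle-exposed cells to give inhibition.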

The nature of assay [6]: NCI Yeast Anticancer Drug Screen. Data for the mlh1 rad18 strain (AID 175). The following applies: S. cerevisiae mlh1 rad18 strain growth inhibition, hits give high values; at 50.0 µM unless noted. The procedure, abridged:
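Inhibition values reflect reduced growth of mutant yeast versus vehicle-treated controls following compound exposure; the mutations affect DNA damage repair.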

In the case of `CSCCC(Nc1ccc([N+](=O)[O-])cc1[N+](=O)[O-])C(=O)O` (stereo not given), the growth inhibition was 9.55% in assay [1]; 7.25% in assay [2]; 34.4% in assay [3]; 18.1% in assay [4]; 17.9% in assay [5]; -18.1% in assay [6].

Take `CCc1ccc(NC(=O)c2ccccc2)cc1CC`: the growth inhibition in assay [1] was -11.3%; in assay [2], -11%; in assay [3] it was -2.5%; in assay [4] it was -97.3%; in assay [5], -4.05%; in assay [6], -19.1%.

In the case of `CCCC(C)C(=O)OCc1ccccc1` (stereo not given), the growth inhibition was 16.6% in assay [1]; -9.5% in assay [2]; 5.35% in assay [3]; -13.7% in assay [4]; 6.7% in assay [5]; 5% in assay [6].

Turning to `CCN(CC)CCC1CCCCN1CC(=O)N1c2ccccc2NC(=O)c2ccccc21` (stereo not given), the growth inhibition in assay [1] was -2.9%; in assay [2], 2%; in assay [3], 8.9%; in assay [4] it was 8.2%; in assay [5], -0.9%; in assay [6], 0.25%.

Regarding `CC(C)OC(=O)CCC(N)C(=O)O` (stereo not given), the growth inhibition in assay [1] is 2.95%; in assay [2], 0.6%; in assay [3], 1.85%; in assay [4], -4.8%; in assay [5] it was 2.55%; in assay [6], 0.1%.

Consider `CC1SCc2nc3ccccc3n21` (stereo not given), for which the growth inhibition was 2.25% in assay [1]; -10.8% in assay [2]; 27.9% in assay [3]; 12.1% in assay [4]; 5.7% in assay [5]; -35.5% in assay [6].

For `CCOC(=O)c1cc([N+](=O)[O-])cnc1C`, the growth inhibition in assay [1] was 5.8%; in assay [2], 10%; in assay [3], -1.7%; in assay [4], 0.4%; in assay [5] it was 8.45%; in assay [6], 2.4%.

Regarding `COC1=CC(=O)CC(C)C12Oc1c(Cl)c(OC)cc(OC)c1C2=O` (stereo not given), the growth inhibition was 2% in assay [1]; -14.5% in assay [2]; 20% in assay [3]; 13.4% in assay [4]; 67.1% in assay [5]; 17.9% in assay [6].

With `Cc1cc(=O)[nH]c2[nH]c(=O)ccc12`, the growth inhibition was -11.4% in assay [1]; 0.05% in assay [2]; -1.5% in assay [3]; -6.35% in assay [4]; -2.2% in assay [5]; 2% in assay [6].

Take `NCCCCCN`: the growth inhibition is 14.4% in assay [1]; -1.05% in assay [2]; -15.9% in assay [3]; 12.3% in assay [4]; -16.7% in assay [5]; -1.45% in assay [6].

Regarding `Cc1c(Cl)cc(Cl)c2c1C(=O)CC(C)O2` (stereo not given), the growth inhibition is 20.4% in assay [1]; 7.4% in assay [2]; -0.4% in assay [3]; -17.2% in assay [4]; -14.5% in assay [5]; 18.8% in assay [6].

Consider `O=C(NCN1CCOCC1)NC(=O)NCN1CCOCC1`, for which the growth inhibition in assay [1] is -10.6%; in assay [2] it was 7.4%; in assay [3], -7.6%; in assay [4], -3.9%; in assay [5], 12.2%; in assay [6], -3.95%.

Take `O=C(/C(Cl)=N/O)c1ccc(O)c(O)c1`: the growth inhibition in assay [1] was 30.3%; in assay [2], 14.8%; in assay [3] it was 18.2%; in assay [4], 24.6%; in assay [5] it was 47.2%; in assay [6], 19.9%.

`CCCCCCOc1ccccc1CO`: the growth inhibition in assay [1] is 14.7%; in assay [2], 10.6%; in assay [3], -1.5%; in assay [4], 2%; in assay [5] it was -8.15%; in assay [6], 10.8%.

Regarding `Cc1ccc(C(=O)OCC(C)C)s1`, the growth inhibition in assay [1] is -6.6%; in assay [2] it was 1.35%; in assay [3] it was -25.8%; in assay [4] it was -40.8%; in assay [5], -6.55%; in assay [6], 13.4%.

With `CCCCCCCCCCCCCCCCCc1c(Cl)c(Cl)c(Cl)c(Cl)c1Cl`, the growth inhibition in assay [1] was 47%; in assay [2] it was -4%; in assay [3] it was 26.4%; in assay [4] it was -45.1%; in assay [5], -2.75%; in assay [6], -6.6%.

`CN(C)CC=C(c1ccccc1)c1ccccc1`: the growth inhibition in assay [1] was -11.9%; in assay [2], -16.4%; in assay [3], -3.3%; in assay [4], -4.05%; in assay [5], -8.85%; in assay [6], 6.6%.

As for `C=CC(C)(C)c1c(OC)cc(-c2ccccc2)oc1=O`, the growth inhibition is -7.65% in assay [1]; -34.4% in assay [2]; 29.6% in assay [3]; -23% in assay [4]; 20.6% in assay [5]; -9.9% in assay [6].

Turning to `O=C(O)c1ccc(NCn2c(=S)sc3ccccc32)cc1`, the growth inhibition in assay [1] is 6.45%; in assay [2], 3%; in assay [3], 52%; in assay [4], 26.9%; in assay [5] it was 11.8%; in assay [6], 11.1%.

Take `NCCNc1ccccc1`: the growth inhibition is -32.9% in assay [1]; -62% in assay [2]; -42.2% in assay [3]; 6.6% in assay [4]; -20.4% in assay [5]; -22.9% in assay [6].

With `CCSC(=Nc1nc2ccc([N+](=O)[O-])cc2s1)SCC`, the growth inhibition was 43.5% in assay [1]; 31.4% in assay [2]; 33.5% in assay [3]; 14.1% in assay [4]; 25.5% in assay [5]; 12.2% in assay [6].

With `CC(=O)OCCOc1ccc2c(c1)OCO2`, the growth inhibition is 3.2% in assay [1]; -1.2% in assay [2]; 4.95% in assay [3]; -23.6% in assay [4]; -1.75% in assay [5]; 30.7% in assay [6].

Consider `CN(C)c1ccc(C(c2ccc(C(c3ccc(N(C)C)cc3)c3ccc(N(C)C)cc3)cc2)c2ccc(N(C)C)cc2)cc1`, for which the growth inhibition was -6.55% in assay [1]; 4.8% in assay [2]; -22.1% in assay [3]; -0.8% in assay [4]; -10.8% in assay [5]; 14.6% in assay [6].

As for `COc1cccc(-c2cc(=O)c3cc(C)cnc3[nH]2)c1`, the growth inhibition in assay [1] is -17.2%; in assay [2] it was 3.85%; in assay [3], 4.05%; in assay [4] it was -2.4%; in assay [5], 18.8%; in assay [6] it was -13.2%.

For `O=C(/C=C/c1ccccc1)c1ccc(I)cc1`, the growth inhibition in assay [1] was 11.7%; in assay [2] it was -1.25%; in assay [3], 9.6%; in assay [4], -8.2%; in assay [5], 5.25%; in assay [6] it was 1.5%.

Consider `O=C(O)/C=C\C(=O)Nc1ccc2c(c1)Cc1cc(O)ccc1-2`, for which the growth inhibition was 7.95% in assay [1]; 30.8% in assay [2]; 17.8% in assay [3]; 25.7% in assay [4]; 21.9% in assay [5]; -0.3% in assay [6].

`NC1=NCC(CN2CCCCC2)O1` (stereo not given): the growth inhibition in assay [1] was 7.1%; in assay [2], 1.8%; in assay [3] it was -4.05%; in assay [4], -2.4%; in assay [5], -8.3%; in assay [6] it was 5.9%.

For the molecule `CCN(CC)OC(=O)/C=C/c1ccccc1`, the growth inhibition in assay [1] was 2.05%; in assay [2], 5.5%; in assay [3], -10.3%; in assay [4], 20.2%; in assay [5] it was -3.3%; in assay [6], -4.45%.

`C=C(C)c1ccc(C(C)C)cc1`: the growth inhibition was -38.5% in assay [1]; -40.1% in assay [2]; -24.6% in assay [3]; 4.55% in assay [4]; -13.6% in assay [5]; -3.25% in assay [6].

`OC1CN(c2ccc(Br)cc2)CC(O)CN(c2ccc(Br)cc2)C1` (stereo not given): the growth inhibition in assay [1] is 98.7% (active); in assay [2], 99.7% (active); in assay [3], 99.7% (active); in assay [4] it was 99.5% (active); in assay [5] it was 99.5% (active); in assay [6], 99.7% (active).

For the molecule `N#CC(C#N)N=O` (tested in a mixture with another compound), the growth inhibition in assay [1] is -4.1%; in assay [2], -15.3%; in assay [3], -15.2%; in assay [4] it was -19.7%; in assay [5] it was -6.9%; in assay [6], -6.25%.

As for `COc1ccc2oc3c(OC)c(OC)c(OC)cc3c(=O)c2c1`, the growth inhibition was -11.3% in assay [1]; -21.6% in assay [2]; -4.95% in assay [3]; 6% in assay [4]; 12.6% in assay [5]; -15.8% in assay [6].

Take `NC(N)=NS(=O)(=O)c1ccc(NCc2c3ccccc3nc3ccccc23)cc1`: the growth inhibition in assay [1] is 41.2%; in assay [2], 26.9%; in assay [3], 38.4%; in assay [4], 6.75%; in assay [5], 46.5%; in assay [6] it was 38.1%.

Take `N.N.N.N.O=C([O-])O.O=C([O-])[O-].[Co+3]`: the growth inhibition in assay [1] is 2.15%; in assay [2], 3.4%; in assay [3] it was 12.1%; in assay [4], 26.9%; in assay [5], 24.2%; in assay [6], 8.95%.

On to `O=CN1CCCCC1`, for which the growth inhibition in assay [1] was -43.1% and -15.2%; in assay [2], -26% and -2.6%; in assay [3], -3.05% and -5.15%; in assay [4], 3.15% and -27.7%; in assay [5] it was -18.9% and 0.45%; in assay [6] it was -8.8% and 0.65%.

For `Cc1ccc(O)c(C=NCCN=Cc2cc(C)ccc2O)c1.[Cu+2]`, the growth inhibition in assay [1] was 1.9%; in assay [2], 5.25%; in assay [3], 6.15%; in assay [4], 8.45%; in assay [5], -20.6%; in assay [6], 13.3%.

For the molecule `CN(C)CCC(C#N)c1ccccc1` (stereo not given), the growth inhibition in assay [1] is -18.6%; in assay [2], -15.6%; in assay [3], -2.7%; in assay [4], -26.4%; in assay [5] it was -3.8%; in assay [6] it was -5.55%.

Consider `CCN(CC)c1ccc(/C=N/Nc2cc(C)nc3ccc(C4CCCCC4)cc23)cc1`, for which the growth inhibition in assay [1] was 25.8%; in assay [2] it was 4.3%; in assay [3], 21.1%; in assay [4], 3.15%; in assay [5], -2.35%; in assay [6] it was 44.9%.

Consider `COC1CCC(/C=C(\C#N)C2CCC(C)CC2)CC1` (stereo not given), for which the growth inhibition in assay [1] is 18.3%; in assay [2], 22.1%; in assay [3], 43.9%; in assay [4], 12.1%; in assay [5] it was 30.2%; in assay [6], 30.6%.

For `CCOc1ccc(N=Nc2c(-c3ccccc3)nn(C(=O)CC(=O)Nc3ccccc3Cl)c2-c2ccccc2)cc1`, the growth inhibition is 20.6% in assay [1]; -8.2% in assay [2]; 34.6% in assay [3]; 3.5% in assay [4]; 31% in assay [5]; 18.7% in assay [6].

Values taken from PubChem BioAssay (NCI).
